# Assay outcomes from PubChem BioAssay.
# The list is not random: actives were taken first. Their share in the collection is about 2.1%.
# aSyn yeast inh: alpha-synuclein toxicity inhibition in yeast; Potency, µM (series often up to 46.1 µM), without a hit: top-dose growth rescue (activation), actives largely listed as activators; Yeast expressing alpha-synuclein, growth rescue, BacTiter-Glo, 24 h; 0.14% of 370,000 active; further: % of control where 0% means no effect; nearly all actives have a fitted effect of over 65% in size
#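 Galactose-induced alpha-syn yeast (OD600=0.02, raffinose-pregrown) + pinned cpd, 24 hr, 30 deg C; growth by BacTiter-Glo luminescence. Growth restoration scores as activation.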
# FUS suppressor: FUS proteinopathy suppression in yeast. AID 1347120. Potency, µM (doses to about 76.6 µM), hits mostly activators. S. cerevisiae FUS-expressing, growth rescue, OD600, 24 h. 0.24% of 390,000 active;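 further: plate controls were DMSO vehicle for no effect and reference control for full effect; nearly all actives have a fitted effect of over 55% in size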
#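 Compound concentration series was pinned onto galactose-induced FUS-expressing yeast seeded at OD 0.005. Plates sat 24hr at 30C; absorbance at 600 nm gave growth. DMSO served as background control.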
# Abeta rescue: compounds reversing amyloid beta toxicity in yeast. yeast expressing A-beta42, growth rescue, OD600, 48 h; response scale: 0% DMSO, 100% iron-clioquinol control. Potency, µM (highest dose often 46.1 µM), actives largely listed as activators. 0.063% of 410,000 active; further: nearly all actives have a fitted effect of over 55% in size
#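 Growth rescue measured by 600 nm absorbance after 48 h yeast culture at 30 C with compound. Values normalized between DMSO and an equimolar ferric chloride plus clioquinol control.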
# TDP43 rescue: rescues yeast growth from TDP-43 toxicity; TDP-43 expressing yeast growth rescue, BacTiter-Glo, 24 h; Potency, µM (series often up to 46.1 µM), inactives show at the top dose growth rescue (activation), usual class: activators; 1.8% of 410,000 active; further: % of control where 0% means no effect; nearly all actives have a fitted effect of over 50% in size
#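 Luminescence from BacTiter-Glo reports growth of TDP-43-expressing yeast after 24 hr at 30 deg C with compound. Cells were raffinose-pregrown to mid-log, then seeded in galactose medium at OD600=0.02.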
# The depositor's hits bear a star; i = inactive; ? = inconclusive; / = no result shown; [ ] = dose if it differs, or a comment. The call rests on the fitted dose curve; in most records, active means well fitted curve in the direction sought with a large enough effect; inconclusive means small, poorly fitted or top-dose-only effect, or another doubt; inactive means no such curve, though single readings can be large; an effect the other way counts as inactive or inconclusive. Potency means the concentration at half of the fitted maximal effect.
SMILES,aSyn yeast inh,FUS suppressor,Abeta rescue,TDP43 rescue
Cn1c(SCC2CCCCC2)nnc1-c1ccco1,/,i,/,/
Cc1cc(F)ccc1NS(=O)(=O)c1c(C)nc2scc(C)n2c1=O,-8.4%,i,i,20µM*
CCN1C(C(=O)c2ccccc2)=C(OC(=O)COc2ccccc2)c2ccccc2S1(=O)=O,/,i,i,?
CC1CCN(C(=O)CSc2nc3ccccc3s2)CC1,1.5%,/,i,?
CCNC(=O)C[C@H]1CC[C@H]2[C@@H](COc3ccc(NC(=O)c4ccc5c(c4)OCO5)cc3C(=O)N2C)O1,/,i,/,/
COc1cc(C(O)c2nc(-c3ccc4ccccc4c3)cs2)ccc1F (configuration not stated),3.4%,i,i,?
COc1ccc(NC(=O)CN2CCN(Cc3ccccc3Cl)S2(=O)=O)cc1Cl,/,i,i,0.0%
O=C(Nc1cccc(OC(=O)c2ccc(Br)o2)c1)c1ccccc1,-6.6%,i,i,22.4µM*
Cc1ccc2c(c1)nc(SCC(O)c1ccc(Br)cc1)n2C (configuration not stated),/,i,i,1.0%
CCSC(=O)N1c2ccc(OC)cc2C=CC1C#N (configuration not stated),4.2%,/,i,22.4µM*
COc1ccc(C(=O)NC(=S)NNC(=O)Cc2cccs2)cc1,10µM*,i,8.91µM*,10µM*
CCNC1=C(Cl)C(=O)c2ccccc2C1=O,3.3%,i,i,12.6µM*
Cc1cc(C)c2nc(NNC(=O)c3ccc(S(=O)(=O)N4CC(C)CC(C)C4)cc3)sc2c1 (configuration not stated),0.5%,i,i,5.01µM*
COc1cc2ccccc2cc1C(=O)N1CCCC1,2.7%,i,i,9.7%
CCN(C(=O)Cn1nnc(-c2ccncc2)n1)c1ccccc1,/,i,/,/
CCOc1ccccc1N1CCN(C(=O)c2ccccc2)CC1,-3.1%,i,i,14.6%
COC(=O)c1ccc(CSc2nnc(-c3c[nH]c4ccccc34)n2-c2ccccc2)cc1,1.2%,i,i,2.0%
COc1cnc(-c2ccccn2)nc1Sc1ccccc1,-8.8%,i,?,-20.7%
Cc1ccc(CC(SCc2ccccc2)C(=O)O)cc1C (configuration not stated),7.4%,i,i,11.2µM*
CCN(CC)C1=N/C(=C\c2ccc(OC)cc2)C(=O)N1c1ccccc1,8.8%,i,i,22.4µM*
COc1cccc(Oc2cncnc2-c2ccc(OC)cc2O)c1,?,i,i,20µM*
Cc1ccc(S(=O)(=O)NNC(=O)c2ccc(C(=O)N(c3ccccc3)c3ccccc3)cc2)cc1,4.1%,/,/,/
Cc1cccc(/C(N)=N/OC(=O)Cc2cccc3ccccc23)c1,-29.1%,i,i,11.2µM*
COc1ccccc1CC(=O)Nc1ccc2nc(Nc3cccc(C(F)(F)F)c3)cc(C)c2c1,/,?,i,12.6µM*
O=C(CC1N=C2c3ccccc3N=C(SCc3ccccc3Cl)N2C1=O)NCc1cccs1 (configuration not stated),/,?,i,25.4%
SMILES,aSyn yeast inh,FUS suppressor,Abeta rescue,TDP43 rescue
Cc1ccc(S(=O)(=O)Nc2cccc(-c3ccc(N4CCCCCC4)nn3)c2)cc1C,-0.1%,22.4µM*,/,-2.6%
COc1ccc(S(=O)(=O)NCc2ccc3c(c2)CCN3C(C)=O)cc1OC,/,i,i,4.2%
CC(C)(C)n1nnnc1C(c1cc2ccccc2o1)N1CCN(C(=O)OCc2ccccc2)CC1 (configuration not stated),-0.2%,?,i,16.7%
Cc1nc2n(c(=O)c1CCN1CCC(c3noc4cc(F)ccc34)CC1)CCC[C@H]2O,-0.5%,/,/,/
Nc1ccc(/C=C/c2ccnc3ccccc23)cc1[N+](=O)[O-],-13.2%,/,/,/
COc1ccc(C(=O)NCCc2ccccc2)cc1OC,-2.4%,i,i,12.7%
O=C(Nc1ccc(F)c(Cl)c1)C1Cc2c(-c3cccc(F)c3)ccnc2O1 (configuration not stated),?,i,i,17.8µM*
Cc1cc(C)c(S(=O)(=O)NCC(c2cccs2)S(=O)(=O)c2ccccc2)c(C)c1 (configuration not stated),/,i,i,2.82µM*
CC(=O)CSc1ncnc2sc3c(c12)CCC3,?,i,i,25.1µM*
CC(=O)c1ccc(NC(=S)N2c3ccccc3CC2C)cc1 (configuration not stated),?,i,i,15.8µM*
COc1cc(OC)cc(-c2sc3ccc(OC)cc3c2C#CCCO)c1,1.7%,?,i,0.0%
Cc1cccc(N2CCN(C(=O)COc3ccc4c(c3)CCC4)CC2C)c1 (configuration not stated),25.9%,?,i,35.5µM*
Oc1ccc(C=NN=C2c3ccccc3-c3ccccc32)c(O)c1,-34.8%,/,i,11.2µM*
Cc1cccc(N2CCN(c3ncnc4c3nc3n4CCCCC3)CC2)c1C,/,i,i,22.4µM*
COc1ccc(C(O)c2nc(-c3cccc(F)c3)cs2)cc1 (configuration not stated),?,i,i,14.1µM*
CCS(=O)(=O)N1CCC(n2c(C(F)(F)F)nc3cccnc32)CC1,/,i,i,23.2%
CC1CC1c1ccc(/C=C(\C#N)C(=O)Nc2ccc(Cl)cc2)o1 (configuration not stated),-15.1%,/,i,23.7%
CC(=O)Nc1ccc(OCc2cccc([N+](=O)[O-])c2)cc1,5.2%,i,i,?
CC(C)C(=O)Nc1sc2c(c1C#N)CCCCC2,8.3%,i,i,12.6µM*
CCOC(=O)c1cc(=O)c2ccc(OCC(=O)Nc3ccccc3)cc2o1,15.1%,i,i,-8.6%
CCOc1ccc(C(c2c(O)cc(C)n(CCOC)c2=O)N2CCN(c3ccccc3F)CC2)cc1 (configuration not stated),/,i,i,20.4%
CCC(C)NC(=O)CCCc1nnc2n(CC(C)C)c(=O)c3sccc3n12 (configuration not stated),/,i,i,12.5%
O=C(NCc1ccccc1)c1ccc2c(c1)N(Cc1ccc(F)cc1)CCS2,/,i,i,-8.6%
Cc1cc(Cl)ccc1NC(=S)NCc1ccc(F)cc1,-8.3%,i,i,17.8µM*
Cc1nc(Nc2ccccc2O)c2oc3ccccc3c2n1,-1.7%,i,i,11.8%
COCc1cc(C)nc2sc(C(=O)N3CCCCC3)c(N)c12,-4.7%,i,i,-34.8%
O=C(Nc1ccccc1)c1cc(C2CCCN(C(=O)OCc3ccccc3)C2)on1 (configuration not stated),0.5%,i,i,35.5µM*
COc1ccccc1N1CCN(C(=O)c2cccc(Oc3ccccc3)c2)CC1,4.6%,i,i,35.5µM*
O=C(COC(=O)c1cccnc1Cl)c1cccc(Cl)c1,/,i,i,11.2µM*
